This note sets out measurements from PubChem BioAssay (NCATS).

Structures are written as SMILES. Inconclusive results are not listed. Unmarked numbers belong to inactive results. Activity calls are given as the source filed them. Unless noted, calls come from the whole dose curve; as a rule, active = well fitted curve in the direction sought with a large enough effect; inconclusive = small, poorly fitted or top-dose-only effect, or another doubt; inactive = no such curve, though single readings can be large; an effect the other way counts as inactive or inconclusive.

Assay [1] in a line: qHTS for Inhibitors of Plasmodium falciparum (DD2) proliferation (AID 504314).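 Note: parasite DNA measured by SYBR Green fluorescence after red cell lysis; plate controls were DMSO vehicle for no effect and artemisinin wells for full effect.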 An outline of the steps: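 Fluorescence read-out (ex 485/em 535 nm) of SYBR Green-stained parasite DNA quantifies intraerythrocytic growth. Cultures at 0.3% parasitemia and 2.5% hematocrit were treated for 72 h; data normalized to DMSO and 0.29 uM artemisinin wells.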
On the technique in general: qHTS replaces the single test concentration by a dilution series.

The nature of assay [2]: qHTS for Inhibitors of Plasmodium falciparum (GB4) proliferation (AID 504315).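 Note: 0% = DMSO vehicle and -100% = 0.29 µM artemisinin control; nearly all actives have a fitted effect of over 50% in size.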 In short, it runs like this: (§1)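 Erythrocytes infected with P. falciparum line (0.3% parasitemia, 2.5% hematocrit final) incubated with compounds 72 h at 37 °C, 5% CO2; SYBR Green lysis buffer added, fluorescence read next day. Normalized to 0.29 uM artemisinin and DMSO.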
The nature of assay [3]: qHTS for Inhibitors of Plasmodium falciparum (HB3) proliferation (AID 504318).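 Note: 0% = DMSO vehicle and -100% = artemisinin control; nearly all actives have a fitted effect of over 60% in size.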 In short, it runs like this: as §1
A short description of assay [4]: qHTS for Inhibitors of Plasmodium falciparum (CP250) proliferation (AID 504320).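 Note: plate controls were DMSO vehicle for no effect and 0.29 µM artemisinin control for full effect.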 In short, it runs like this:
as §1

The target in assay [5] is Atrial natriuretic peptide receptor 1 (Homo sapiens) (UniProt P16066). In words: Natriuretic polypeptide receptor (hNpr1) antagonism - Pilot CMLD screen (AID 1347052; calls by dose curve;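 note: cGMP level read as GloSensor luciferase luminescence after agonist stimulation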; note: potency is the fitted concentration of half-maximal effect).
Sequence of Atrial natriuretic peptide receptor 1 (Homo sapiens) (P16066 whole entry, looked up): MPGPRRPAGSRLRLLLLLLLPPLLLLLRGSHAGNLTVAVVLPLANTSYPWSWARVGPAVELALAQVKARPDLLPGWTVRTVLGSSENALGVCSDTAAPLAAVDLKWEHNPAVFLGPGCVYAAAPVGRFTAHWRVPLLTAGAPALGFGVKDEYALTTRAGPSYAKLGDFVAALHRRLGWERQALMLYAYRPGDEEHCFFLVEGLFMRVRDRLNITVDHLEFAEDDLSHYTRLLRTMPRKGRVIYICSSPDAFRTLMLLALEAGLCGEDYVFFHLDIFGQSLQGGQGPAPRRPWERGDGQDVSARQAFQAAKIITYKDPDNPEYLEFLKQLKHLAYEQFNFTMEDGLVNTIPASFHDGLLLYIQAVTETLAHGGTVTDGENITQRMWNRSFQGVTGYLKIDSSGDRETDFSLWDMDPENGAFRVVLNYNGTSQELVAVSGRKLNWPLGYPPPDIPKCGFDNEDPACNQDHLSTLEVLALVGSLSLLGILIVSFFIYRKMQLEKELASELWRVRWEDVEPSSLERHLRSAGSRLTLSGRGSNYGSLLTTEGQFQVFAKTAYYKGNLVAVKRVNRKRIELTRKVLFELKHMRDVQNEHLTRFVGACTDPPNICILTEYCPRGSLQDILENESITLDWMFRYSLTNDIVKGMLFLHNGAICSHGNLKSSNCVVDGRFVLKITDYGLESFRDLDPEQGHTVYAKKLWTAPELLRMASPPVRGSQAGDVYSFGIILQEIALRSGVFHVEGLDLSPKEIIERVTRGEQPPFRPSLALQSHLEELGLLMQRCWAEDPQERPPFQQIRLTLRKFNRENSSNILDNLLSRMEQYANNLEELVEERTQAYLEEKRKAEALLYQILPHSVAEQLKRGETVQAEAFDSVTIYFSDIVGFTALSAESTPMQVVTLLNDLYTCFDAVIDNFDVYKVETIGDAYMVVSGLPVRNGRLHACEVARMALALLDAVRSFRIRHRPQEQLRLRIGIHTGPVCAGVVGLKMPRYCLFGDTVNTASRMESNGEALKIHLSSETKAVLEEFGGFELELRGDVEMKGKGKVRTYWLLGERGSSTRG

`CCN1C(=O)NC(c2cccc(C(F)(F)F)c2)C(C(C)=O)=C1C` (centres undefined): the Potency result in assay [1], in assay [2], in assay [3], in assay [4] and in assay [5] was “inactive” each time.

Regarding `O=C1CCCC=C1C(O)CCOCc1ccccc1` (centres undefined), the Potency entry in assay [1], in assay [2], in assay [3], in assay [4] and in assay [5] was “inactive” in each case.

In the case of `Cc1cccc(C)c1Nc1oc(-c2ccccc2)nc1-c1ccccc1`, the Potency result in assay [1], in assay [2], in assay [3] and in assay [5] was “inactive” each time.

Consider `CCCNC(=O)OC[C@H]1O[C@H](CCON=C2[C@H]3CCn4c(=O)n(-c5ccccc5)c(=O)n4[C@@H]3[C@H](O)[C@@H]3O[C@H]23)C=C[C@H]1Oc1ccc(OC)cc1`, for which the Potency result in assay [1], in assay [2], in assay [3], in assay [4] and in assay [5] was “inactive” each time.

Regarding `O=C1[C@H]2[C@@H]3[C@@H](O)[C@H](O)CC(=NOCc4ccccc4)[C@@H]3CC[C@H]2C(=O)N1C[C@@H]1CCCO1`, the Potency entry in assay [1], in assay [2], in assay [3], in assay [4] and in assay [5] was “inactive” in each case.

`COC(=O)[C@@]1(C=C[C@@H](C)[C@H](OC)c2ccccc2Br)[C@@H]2OCCC[C@@H]21`: the Potency result in assay [1], in assay [2], in assay [3], in assay [4] and in assay [5] was “inactive” throughout.

Regarding `CC(=O)OC[C@H]1O[C@H](C#Cc2ccccc2)C=C[C@H]1O`, the Potency entry in assay [1], in assay [2], in assay [3], in assay [4] and in assay [5] was “inactive” in each case.

Consider `COC[C@@H](OC(C)=O)[C@H]1OCc2ccccc2[C@@H]1C=Cc1ccccc1`, for which the Potency entry in assay [1], in assay [2], in assay [3], in assay [4] and in assay [5] was “inactive” throughout.

`COC(=O)CC=C[C@@H](C)[C@H](NC(=O)OCC(Cl)(Cl)Cl)c1cccc(OC)c1`: the Potency entry in assay [1], in assay [2], in assay [3], in assay [4] and in assay [5] was “inactive” throughout.

Take `CCOC(=O)NN=C1C[C@@H](O)[C@@H](O)[C@@H]2[C@H]3C(=O)N(c4cccc(Oc5ccccc5)c4)C(=O)[C@@H]3CC[C@@H]12`: the Potency entry in assay [1], in assay [2], in assay [3], in assay [4] and in assay [5] was “inactive” each time.

In the case of `C[C@@H]1[C@@H](c2ccccc2)Cc2nc3ccccc3nc2C[C@H]1C(=O)N1CCCC1`, the Potency result in assay [1], in assay [2], in assay [3], in assay [4] and in assay [5] was “inactive” in each case.

Take `COC(=O)CCCC1=CC2=CC(=O)C(C)(OC(=O)c3cccs3)C(=O)C2=CN1CC(C)C` (centres undefined): the Potency result in assay [1], in assay [2], in assay [3], in assay [4] and in assay [5] was “inactive” each time.

Take `C[C@H]1CC[C@H]2C(=O)N[C@H](Cc3ccccc3)C(=O)N2[C@H]1c1ccccc1`: the Potency result in assay [1], in assay [2], in assay [3], in assay [4] and in assay [5] was “inactive” in each case.

Regarding `C=CC[C@@H]1C=C[C@H](ON=C(C)CCN2CCCCc3nc(C)c(C)cc32)[C@H](CO)O1`, the Potency entry in assay [1], in assay [2], in assay [3], in assay [4] and in assay [5] was “inactive” each time.

In the case of `COC(=O)CC=C[C@@H](C)[C@@H](C=NOCC[C@@H]1C=C[C@H](OC(C)=O)[C@@H](COC(C)=O)O1)NS(=O)(=O)c1ccc(C)cc1`, the Potency result in assay [1], in assay [2], in assay [3], in assay [4] and in assay [5] was “inactive” in each case.

As to `COc1ccc(C(=O)[C@]2(C)C=C(c3ccc(OC)cc3)[C@H](C)C2)cc1`, the Potency entry in assay [1], in assay [2], in assay [3], in assay [4] and in assay [5] was “inactive” each time.

Consider `COc1ccc2c(c1)[C@@]1(OCCC=C[C@@H]1C)C(=O)N2Cc1ccc(Br)cc1`, for which the Potency result in assay [1], in assay [2], in assay [3], in assay [4] and in assay [5] was “inactive” in each case.

As to `CC(C)[C@@H](OCc1ccccc1)[C@H](C)C=NOC[C@@H](C)[C@H](OCc1ccccc1)C(C)C`, the Potency entry in assay [1], in assay [2], in assay [3], in assay [4] and in assay [5] was “inactive” in each case.

With `CCOC(=O)c1c(C(=O)OCC)c2c3ccccc3cc(C)n2c1C(=O)OC`, the Potency entry in assay [1], in assay [2], in assay [3], in assay [4] and in assay [5] was “inactive” throughout.

For `C=CC(=O)N1C(=O)c2ccccc2S1(=O)=O`, the Potency entry in assay [1], in assay [2], in assay [3] and in assay [4] was “inactive” in each case. Moreover, in assay [5], the Potency was 2.99 µM (active).

In the case of `O=S(=O)(CCc1ccccc1)c1ccccc1`, the Potency result in assay [1], in assay [2], in assay [3], in assay [4] and in assay [5] was “inactive” throughout.

For the compound `C=CC[C@@H]1C=CC(ON=CC[C@@H]2C=C[C@@H](OC(C)=O)[C@@H](COC(C)=O)O2)[C@H](CO)O1` (some centres undefined), the Potency entry in assay [1], in assay [2], in assay [3], in assay [4] and in assay [5] was “inactive” in each case.

Regarding `CCOC(=O)N1C2=NC(C(=O)OC)=C(C(=O)OC)[C@@H]3N(Cc4ccccc4)c4ccccc4[C@]23C[C@H]1C(=O)OC`, in assay [1], the activity, negative = inhibition was -1.2% [at 1.12 µM]. For the same compound, the Potency result in assay [2], in assay [3], in assay [4] and in assay [5] was “inactive” each time.

For the compound `CCN(CC)CCCN1C=C2C(=O)C(C)(OC(=O)C3CCCC3)C(=O)C=C2C=C1c1ccsc1` (centres undefined), the activity, negative = inhibition in assay [1] was -4.1% [at 1.12 µM]. For the same compound, the Potency entry in assay [2], in assay [3], in assay [4] and in assay [5] was “inactive” in each case.

As for `COC[C@@H](O)[C@H]1OCc2cccc(OC)c2[C@H]1C=Cc1ccccc1`, the Potency entry in assay [1], in assay [2], in assay [3], in assay [4] and in assay [5] was “inactive” each time.

Consider `CC(C)=CCCC(C)=CCON=C1C[C@@H](O)[C@@H](O)[C@@H]2[C@H]3C(=O)N(c4ccc(F)cc4F)C(=O)[C@@H]3CC[C@H]12`, for which the Potency entry in assay [1], in assay [2], in assay [3], in assay [4] and in assay [5] was “inactive” in each case.
